Assay results reported in PubChem BioAssay AID686979 (National Center for Advancing Translational Sciences (NCATS), 2013).
In all, about 420,000 compounds went through this assay and about 50,000 (12%) were called active. Where a call stands in place of a potency, no number is given. Another 26% or so got no clear call; they are omitted. The sample holds actives, similar compounds and a random draw of the others, so the mix is not that of the screen. A number with no mark means an inactive call. Calls follow the shape of the dose curve; as a rule, active = well fitted inhibition curve with a large enough effect; inconclusive = small, poorly fitted or top-dose-only effect; inactive = flat fitted curve, though single readings scatter.

Experiment: qHTS for Inhibitors of human tyrosyl-DNA phosphodiesterase 1 (TDP1): qHTS in cells in presence of CPT; also: nearly all actives have a fitted effect of over 55% in size
Settings: chicken DT40 Tdp1-/-;hTDP1 cells + 20 nM CPT, ATP luminescence, 48 h; series mostly up to 46.2 µM
Outline: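 Chicken DT40 Tdp1-/- cells stably complemented with human TDP1 were seeded at 400 cells/well in medium containing 20 nM camptothecin, exposed to pin-transferred compounds, and grown at 37 °C for at least 48 hr. Viability was read as ATP luminescence.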
Potency is read from the fitted curve at half-maximal effect.

Compound | Potency | activity change, negative = growth inhibition
CC(NC(=O)c1ccccc1SCC(=O)N1CCCC1)c1ccccc1 (stereo not given) | inactive | 
Cc1sc2nc(SCC(N)=O)n(C)c(=O)c2c1C | inactive | 
Cc1ccc(NC(=S)NCCN2CCOCC2)cc1 | inactive | 
Cc1ccc(Cl)c(NC(=O)CN(C)CC(=O)Nc2ccc(F)c(F)c2F)c1Cl | inactive | 
CCCS(=O)(=O)NCc1c(C)ncc2c1CCN(C(=O)c1ccc(F)c(F)c1)C2 |  | -3.77% [at 9.04 µM]
CN1CCN(c2ccc(S(=O)(=O)N3CCCCC3)cc2NC(=O)Cc2ccccc2F)CC1 | inactive | 
O=C(CSc1nc(-c2ccco2)cc(C(F)(F)F)n1)NCc1cccs1 | inactive | 
Cc1ccc([C@@H]2CC(=O)[C@@H]3CN(S(=O)(=O)c4ccc(C)cc4)[C@H](c4ccccc4F)C[C@@H]3N2S(=O)(=O)c2ccc(Cl)cc2)cc1 | inactive | 
CCN(CC)S(=O)(=O)c1ccc(OC(C)C)c(N)c1 | inactive | 
CC(C)Cc1nnc(NC(=O)CN2C(=O)NC3(CCCCC3)C2=O)s1 | inactive | 
CC(=O)c1c(C)n(-c2ccc(N(C)C)cc2)c2ccc(OCC(N)=O)cc12 | 18.4 µM (active) | 
O=C1NC[C@H](CCCCN2C[C@H](Cc3ccc(O)cc3)N(CCc3ccccc3)C(=O)C2=O)N(CCc2ccccc2)C1=O | inactive | 
O=C(Cc1ccc(S(=O)(=O)N2CCOCC2)s1)N1CCN(c2ccc(C(F)(F)F)cc2[N+](=O)[O-])CC1 | 14.6 µM (active) | 
CSCCC(C(=O)NC1=NCCS1)N1C(=O)c2ccccc2C1=O (stereo not given) | inactive | 
O=C(CSc1nnc(-c2ccncc2)o1)Nc1cccc(Cl)c1 | inactive | 
CC(Sc1nnc(C2CC2)n1C1CC1)C(=O)Nc1ccc(C(N)=O)cc1 (stereo not given) | inactive | 
N#CCCN(C(=O)Nc1ccc(Cl)c(Cl)c1)C1CCCCC1 | inactive | 
Cc1ccc(-n2nc(CO)c(C(=O)NCCc3ccccc3)n2)cc1 | inactive | 
CN(C)c1ccc(-c2nc(NCCN3CCOCC3)c3ccccc3n2)cc1 | 5.8 µM (active) | 
CCc1ccc(NC(=O)Cn2ncn3c(cc4ccccc43)c2=O)cc1 | inactive | 
COc1ccc(CN2CC(C(=O)NCCc3ccc(Cl)cc3)CC2=O)cc1 (stereo not given) | inactive | 
C/C(=N\NC(N)=S)c1cccnc1 | inactive | 

Compound | Potency | activity change, negative = growth inhibition
O=C(O)CSc1c2c(nc3cc(C(=O)Nc4cccc(C(F)(F)F)c4)ccc13)CCCC2 | inactive | 
COc1ccc(NC(=O)CCn2ccnc2)c(OC)c1 | inactive | 
Cc1oc2ncnc(N3CCCCC3)c2c1C(=O)N1CCN(c2cccc(Cl)c2)CC1 | 16.4 µM (active) | 
Cc1cc(C(=O)COc2ccc(Br)cc2F)c(C)n1C1CC1 | 7.31 µM (active) | 
COc1ccc(NC(=O)c2cccc3c2C(=O)N(CC2CCCO2)C3)cc1OC (stereo not given) | 23.1 µM (active) | 
CCN(CCCNC(=O)Cn1ncc2c([nH]c3ccccc32)c1=O)c1cccc(C)c1 | inactive | 
COc1ccc2[nH]c(C(=O)N/N=C/c3cc(OC)c(OC)c(OC)c3)cc2c1 | inactive | 
COc1ccc(C/C(C)=N/NC(=O)c2ccncc2)cc1 | inactive | 
Cc1ccc2c(cnn2C(=O)CCC(=O)NC2CCCC2)c1 | inactive | 
COc1cccc(CNC(=O)Cn2c(=O)c3cccn3c3ccc(F)cc32)c1OC | inactive | 
Cc1ccc2[nH]c(C)c(CCNC(=O)NC3CCCCC3)c2c1 | inactive | 
Cc1nnc(SCC(=O)Nc2ncc3c(n2)CC(C)(C)CC3=O)s1 | inactive | 
O=C(NCc1nnnn1-c1ccc(Cl)cc1)c1ccc2c(c1)OCO2 | inactive | 
Cc1cc(C)n(-c2ccc(C(=O)O)cc2[N+](=O)[O-])n1 | inactive | 
COc1ccccc1-c1n[nH]nc1C1=CC(=O)CC(C)(C)C1 | inactive | 
COc1ccc(C(=O)C2CCCN(C(=O)c3ccc(OC)o3)C2)c(C)c1 (stereo not given) | 20.6 µM (active) | 
COc1ccc(OC)c(-c2csc(-c3c(N)c(C(=O)c4ccccc4)n4ccccc34)n2)c1 | inactive | 
Cc1nc2cnc(Nc3ccccc3)nc2n(Cc2ccc(F)cc2)c1=O | inactive | 
Cc1[nH]n(-c2ccc(Cl)cc2)c(=O)c1/C=N/n1c(C)nc2ccccc2c1=O | 20.6 µM (active) | 
CCC(C)NC(=O)C1c2ccccc2Oc2ccccc21 (stereo not given) | inactive | 
Nc1c(C(=O)OCC(=O)Nc2ccc(OC(F)F)cc2)[nH]c(=O)[nH]c1=O | inactive | 
COCCCNCC(=O)Nc1sc(C)c(C)c1C(=O)OC | inactive | 

Compound | Potency | activity change, negative = growth inhibition
Cc1cc(=O)oc2cc(OCC(=O)N3CCN(c4ccc(F)cc4)CC3)c(Cl)cc12 | inactive | 
COc1ccccc1-c1ccnc(-n2ncc(C(=O)NCCc3ccncc3)c2C)n1 |  | 39.7% [at 9.04 µM]
COc1cc(NC(=O)C2=CC(c3ccco3)=NS(=O)(=O)N2C)cc(OC)c1OC | inactive | 
CN(C(=O)CN1C(=O)S/C(=C\c2ccccc2F)C1=O)C1CCS(=O)(=O)C1 (stereo not given) | inactive | 
CCOc1ccc(N2C(=O)CSC2=NC#N)cc1 | inactive | 
Cc1cc(O)c(C(c2ccccc2)N2CCN(c3ccccc3F)CC2)c(=O)n1Cc1ccco1 (stereo not given) | inactive | 
Cc1cc(C)cc(NC(=O)CN2C(=O)c3ccccc3C2=O)c1 | inactive | 
Cc1ccc(C(=O)NC(=S)NCCN2CCOCC2)cc1 | inactive | 
CCN(C(=O)C1CCCN(c2nc(-c3ccc(OC)cc3)no2)C1)c1ccc(OC)cc1 (stereo not given) | 16.4 µM (active) | 
O=C(Nc1ccccn1)C1CCN(S(=O)(=O)c2ccc3c(c2)OCCO3)CC1 | inactive | 
CN(C(=O)c1cccc([N+](=O)[O-])c1)c1ccccc1C(=O)NCc1ccccc1 | inactive | 
CCCC[C@@H]1CN=C(N)N1CCc1cccc(F)c1 | 9.2 µM (active) | 
CC1CCCCC1NC(=O)Cn1cnc2c1c(=O)n(C)c(=O)n2C (stereo not given) | inactive | 
COc1ccccc1CNC(=O)C(Cc1ccccc1)NS(=O)(=O)c1ccc2c(c1)oc(=O)n2C (stereo not given) | 20.6 µM (active) | 
COc1ccccc1CNC(=O)COC(=O)c1cccs1 | inactive | 
CCC(=O)Nc1ccc(Nc2nc(Cl)nc(Nc3ccc(NC(=O)CC)cc3)n2)cc1 | inactive | 
CCCn1c(N)c(C(=O)CSc2nnc(-c3cccnc3)n2-c2ccc(C)cc2C)c(=O)[nH]c1=O | inactive | 
COc1ccc(S(=O)(=O)N2CCCCC2)cc1C(=O)NC1CCS(=O)(=O)C1 (stereo not given) | inactive | 
O=C(Cn1c2[n+](c3ccc(C(F)(F)F)cc31)CCCCC2)Nc1c(F)cccc1F | inactive | 
CC(=O)NC1=NN(C(C)=O)C(C)(c2ccc(Cl)s2)S1 (stereo not given) | 6.51 µM (active) | 
CN(C)S(=O)(=O)c1cccc(NC(=O)Cc2ccsc2)c1 | inactive | 
